Laboratory results: PubChem BioAssay
Activity calls are given as the source filed them.

How the values were obtained:
[1] = A549 cell viability effects, profiling panel, calcein-AM fluorescence, 48 h, basal (AID 1162); conditions: higher = more signal
[2] = adipocyte viability effects, profiling panel, cell-based, 3T3-L1 adipocytes, calcein-AM fluorescence, 48 h, basal (AID 1163); conditions: 3T3-L1 adipocytes viability, higher = more signal
[3] = HepG2 cell viability effects, profiling panel, calcein-AM fluorescence, 48 h, basal (AID 1164); conditions: higher = more signal
[4] = MM1S cell viability effects, profiling panel, calcein-AM fluorescence, 48 h, basal (AID 1165); conditions: higher = more signal;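 note: viability of MM1S multiple myeloma cells under basal unstimulated conditions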
[5] = basal RPMI8226 viability, no added stimulus, profiling panel, cell-based, calcein-AM fluorescence, 48 h, PK04 Diversity Set (AID 1166); conditions: RPMI8226 myeloma viability, higher = more signal;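 note: cells grown under basal conditions without added stimulus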
[6] = basal HepG2 mitochondrial membrane potential changes, profiling panel, cell-based, JC-1 fluorescence, 24 h, 100 nL compound (AID 1167); conditions: higher = more signal
[7] = basal 3T3-L1 adipocyte mitochondrial potential changes, profiling panel, cell-based, JC-1 fluorescence, 3T3-L1 adipocytes, 24 h, 100 nL compound (AID 1168); conditions: JC-1 mitochondrial fluorescence, higher = more signal, called active from +8 up or from −8 down
[8] = basal RPMI8226 mitochondrial membrane potential changes, profiling panel, cell-based, JC-1 fluorescence, 24 h, 100 nL compound (AID 1169); conditions: RPMI8226 myeloma, JC-1 mitochondrial potential fluorescence, higher = more signal
[9] = basal MM1S mitochondrial membrane potential changes, profiling panel, cell-based, JC-1 fluorescence, 24 h, 100 nL compound (AID 1170); conditions: higher = more signal
[10] = A549 lung cancer cell viability effects, profiling panel, resazurin fluorescence, 24 h, PK04 Diversity Set (AID 1171); conditions: higher = more signal, called active from +8 up or from −8 down
Note: test concentration not given here.

Compound | z-score [1] | z-score [2] | z-score [3] | z-score [4] | z-score [5] | z-score [6] | z-score [7] | z-score [8] | z-score [9] | z-score [10]
CC(C)CON=C1C[C@@H](O)[C@@H](O)[C@@H]2[C@@H]3C(=O)N(c4ccc(F)cc4F)C(=O)[C@@H]3CC[C@@H]12 | -0.793 | 0.44 | -0.464 | -0.102 | -0.587 | 1.31 | -0.4 (inactive) | -0.648 | -0.425 | 0.491 (inactive)
O=C1C2=CC[C@H]3C(=O)N(c4ccc(F)cc4F)C(=O)[C@H]3[C@H]2[C@H](O)[C@@H]2O[C@H]12 | -0.463 | -0.438 | 0.0658 | -0.486 | -0.397 | -0.276 | -0.191 (inactive) | 0.0423 | 0.556 | -0.0843 (inactive)
O=C1[C@H]2[C@H]3[C@H](O)[C@H](O)CC(=NOCc4ccccc4)[C@@H]3CC[C@H]2C(=O)N1c1cccc(Oc2ccccc2)c1 | 0.794 | -0.746 | -0.505 | 0.213 | 0.3 | -0.231 | -0.145 (inactive) | 0.542 | -1.68 | -0.227 (inactive)
CC(=O)OC[C@H]1O[C@H](CC=NO[C@@H](C)c2cc(-c3c(C)cc(C)cc3C)no2)C=C[C@@H]1OC(C)=O | -0.937 | 0.318 | -0.799 | 0.267 | -1.29 | -0.158 | -0.845 (inactive) | 0.774 | -0.322 | -0.0973 (inactive)
CCOC(=O)[C@H](CC(C)C)NC(=O)CCC1CC(OC(=O)NCCc2ccc(F)cc2)CC2(CCCC(COC(=O)NCc3cccc(C(F)(F)F)c3)O2)O1 (stereo not given in full) | -0.366 | -0.289 | -0.581 | -3.37 | 0.277 | -0.471 | -0.512 (inactive) | 0.652 | -0.0831 | -0.209 (inactive)
COCOc1ccc(Br)cc1C(=O)C=Cc1ccc2c(c1)OCO2 | -0.206 | -0.342 | -2.2 | -3.48 | -3.81 | 1.28 | 0.0274 (inactive) | -1.12 | -2.71 | -1.56 (inactive)
CC(CCN1CCCc2nc(C)c(C)cc21)=NO[C@H](C)c1cn([C@@H]2COC[C@H]2O)nn1 | 0.105 | -0.563 | 0.243 | -0.674 | -0.0215 | 0.219 | 0.707 (inactive) | 0.641 | -0.825 | -0.294 (inactive)
COC(=O)[C@H](C)NC(=O)CCC1CC(OC(=O)NCCc2ccc(F)cc2)CC2(CCCC(COC(=O)NCCc3ccccc3OC)O2)O1 (stereo not given in full) | -0.0621 | -0.825 | 0.308 | 0.636 | -0.285 | 0.15 | 0.766 (inactive) | 0.0549 | -0.876 | 0.0778 (inactive)
CCN1C(=O)[C@H]2[C@H]3[C@H](O)[C@H](O)CC(=NO[C@@H]4O[C@H](COC(C)=O)[C@@H](OC(C)=O)[C@H](OC(C)=O)[C@H]4OC(C)=O)[C@@H]3CC[C@H]2C1=O | 0.13 | -0.81 | -0.145 | -1.29 | -1.05 | -0.611 | -1.51 (inactive) | 0.69 | -0.654 | -0.959 (inactive)
O=C1C=C[C@@H](O)[C@@H]2[C@@H]3C(=O)N(c4cccc(Oc5ccccc5)c4)C(=O)[C@@H]3CC[C@@H]12 | -0.496 | 1.38 | 0.0765 | -1.03 | -2.47 | 0.111 | 0.717 (inactive) | -0.618 | -0.72 | -0.869 (inactive)
COC(=O)[C@@H]1CC[C@H](C)[C@@H](c2ccc(Br)cc2)N1 | 0.23 | 0.309 | -0.183 | 0.125 | 0.0204 | -0.0948 | -0.644 (inactive) | -0.295 | 0.214 | -0.284 (inactive)
O=C1CCCC=C1C(O)c1ccc([N+](=O)[O-])cc1 (stereo not given) | -0.419 | -0.388 | -0.0678 | -0.629 | 0.372 | -0.614 | -0.0489 (inactive) | 0.566 | 0.502 | -0.258 (inactive)
CC[C@@H](c1ccccc1)n1c(=O)n2n(c1=O)[C@H]1[C@H](O)[C@@H]3O[C@@H]3C(=NOCc3ccccc3)[C@H]1CC2 | -2.83 | 0.229 | -3.76 | -3.1 | -3.84 | 0.517 | -0.327 (inactive) | -1.05 | -1.68 | -2.54 (inactive)
COC(=O)CC=C[C@@H](C)[C@@H](C=NOC[C@@H](O)COCc1ccco1)NS(=O)(=O)c1ccc(C)cc1 | -0.393 | -0.295 | 0.3 | -0.833 | -0.623 | -1.23 | 0.0134 (inactive) | -0.655 | -0.436 | -0.44 (inactive)
COC(=O)[C@H](CCSC)NC(=O)CC=C[C@@H](C)CO | -0.493 | -0.169 | 0.0826 | -1.12 | -0.581 | 0.705 | -0.645 (inactive) | -0.545 | -1.62 | -0.812 (inactive)
CC(C)(C)N1C(=O)[C@H]2[C@@H]3C(=CC[C@H]2C1=O)C(=O)[C@H]1O[C@H]1[C@H]3O | -2.32 | -3.02 | -4.31 | -3.19 | -3.9 | 2.38 | 2.29 (inactive) | -0.787 | -2.59 | -3.43 (inactive)
CCOC(=O)[C@H](Cc1ccccc1)NC(=O)CCC1CC(OC(=O)NCc2cccc3ccccc23)CC2(CCCC(COC(=O)NCCc3ccc(Cl)cc3)O2)O1 (stereo not given in full) | 0.893 | 0.595 | -0.397 | 0.248 | 0.859 | -0.114 | 0.237 (inactive) | -0.185 | -0.401 | 0.895 (inactive)
COC(=O)[C@H](C)NC(=O)CCC1CC(OC(=O)NCCc2ccc(F)cc2)CC2(CCCC(COC(=O)NCCOc3ccccc3)O2)O1 (stereo not given in full) | 0.401 | -0.506 | 0.696 | 0.546 | -0.475 | 1.17 | 0.00171 (inactive) | 0.606 | -0.0736 | 0.579 (inactive)
C=CC[C@@H]1C=C[C@H](ON=C[C@@H](NS(=O)(=O)c2ccc(C)cc2)[C@H](C)C=CCC(=O)OC)[C@@H](CO)O1 | 0.309 | 0.359 | 0.405 | 0.465 | -0.915 | -0.836 | -0.959 (inactive) | 0.117 | -0.979 | -1.03 (inactive)
CC(C)=CCCC(C)=CCON=C1C[C@@H](O)[C@@H](O)[C@@H]2[C@@H]3C(=O)N(Cc4ccc5c(c4)OCO5)C(=O)[C@@H]3CC[C@@H]12 | -0.0221 | 0.603 | -0.53 | -0.788 | -0.327 | -0.0991 | 0.581 (inactive) | 0.0988 | -0.909 | 0.25 (inactive)
CO[C@H]1COC(=O)CCC[C@H](C)[C@@H](OC)COC(=O)CC=C[C@@H]1C | 0.0792 | 0.751 | 0.205 | 0.105 | 0.471 | -0.503 | -0.713 (inactive) | -0.483 | -0.866 | 0.0382 (inactive)
C[C@H]1CC[C@H]2C(=O)OC(COc3ccc(C(C)(C)C)cc3)CN2[C@@H]1c1ccc(Br)cc1 (stereo not given in full) | 2.19 | 0.193 | 0.349 | 0.793 | 0.253 | 0.745 | -0.414 (inactive) | 0.566 | 0.855 | 0.479 (inactive)
COc1ccc(O[C@H]2C=C[C@@H](c3ccccc3)O[C@@H]2CON=C2c3cc(OC)ccc3O[C@H](c3cccc(OC)c3)[C@H]2O)cc1 | 0.344 | -1.17 | 0.189 | -0.0952 | -1.04 | 0.422 | -2.37 (inactive) | -0.326 | -0.0381 | -0.142 (inactive)
CC(C)=NO[C@H](C)c1cn([C@@H]2COC[C@H]2O)nn1 | 0.874 | -0.573 | 0.818 | 0.0495 | -0.275 | 1.01 | 0.0682 (inactive) | 0.183 | -0.593 | -0.483 (inactive)
CO[C@@H]1[C@H](O)CO[C@H]1C=Cc1ccccc1 | 0.998 | 1.12 | -0.0866 | 0.018 | -0.664 | 0.161 | -0.267 (inactive) | 0.337 | 0.859 | -0.587 (inactive)
COC(=O)CC=C[C@@H](C)[C@@H](C=NOC(C)CN1CCCc2nc(C)c(C)cc21)NS(=O)(=O)c1ccc(C)cc1 (stereo not given in full) | 0.969 | -0.176 | 0.0666 | -1.08 | -0.427 | -0.486 | -0.774 (inactive) | 0.462 | -0.534 | -0.726 (inactive)
O=C1[C@H]2[C@H]3[C@H](O)[C@H](O)CC(=NO[C@@H]4O[C@H](CO)[C@@H](O)[C@H](O)[C@H]4O)[C@H]3CC[C@H]2C(=O)N1c1ccc(F)cc1F | -0.32 | 0.528 | -0.846 | 0.0224 | -0.3 | 0.419 | -0.35 (inactive) | -0.177 | -0.709 | 1.09 (inactive)
O=C1C[C@@H](O)[C@@H](O)[C@@H]2[C@@H]3C(=O)N(c4ccc(F)cc4F)C(=O)[C@@H]3CC[C@H]12 | -0.529 | 1.42 | 0.0181 | -0.141 | -0.0202 | -0.541 | -0.922 (inactive) | 0.0715 | 0.448 | -0.715 (inactive)
CCOC(=O)[C@H](CC(C)C)NC(=O)CCC1CC(OC(=O)NCc2ccc3c(c2)OCO3)CC2(CCCC(COC(=O)NCCc3ccc(Cl)cc3)O2)O1 (stereo not given in full) | 0.0432 | -0.179 | 0.0309 | -0.986 | 0.415 | -0.253 | 0.526 (inactive) | -0.966 | -0.238 | 0.39 (inactive)
